Screens: PubChem BioAssay, National Center for Advancing Translational Sciences (NCATS)
G9a block – blocks human histone lysine methyltransferase G9a | 350,000 compounds, 8.8% hits | G9a H3K9 monomethylation, AlphaScreen, 2 h | AID 504332 | Q96KQ7 | Potency, µM (series often up to 102 µM), usual class: inhibitors; note: nearly all actives have a fitted effect of over 75% in size
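AlphaScreen read-out: biotin-H3K9 peptide (500 nM) methylation by 20 nM enzyme with 20 uM SAM, 2 h at room temperature after 15 min compound preincubation; anti-monomethyl H3K9 antibody plus donor/acceptor beads, 10 min dark.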
BAZ2B block – BAZ2B (human) inhibition | Q9UIF8 | AlphaScreen BAZ2B-H3K14Ac peptide displacement | Potency, µM (titrated, usually from 114 µM), hits mostly inhibitors | 360,000 compounds, 4.4% hits; note: nearly all actives have a fitted effect of over 60% in size
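Multi-concentration screen (max 110 uM) measuring displacement of acetylated histone H3 peptide from BAZ2B by AlphaScreen, using 50 nM protein, 50 nM peptide and 10 ug/mL streptavidin donor plus Ni-chelate acceptor beads.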
ALOX12 inh – inhibitors of human 12S-lipoxygenase ALOX12; P18054; Potency, µM (doses to about 108 µM), actives largely listed as inhibitors; purified 12hLO, xylenol orange hydroperoxide absorbance; AID 1671190; 580,000 compounds, 1.1% hits
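Purified human 12hLO at 150 nM in 25 mM Hepes, 0.01% Triton X-100, pH 7.0, preincubated 15 min at room temperature with compound. Reaction started with 40 uM arachidonic acid, 30 min at room temperature. Hydroperoxide measured by Fe-xylenol orange, 573/405 nm absorbance ratio.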
Sfp inh – blocks B. subtilis Sfp PPTase activity | Q9F4F7 | Biochemical Sfp PPTase activity, qHTS | Potency, µM, actives largely listed as inhibitors | 310,000 compounds, 3.5% hits;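 note: the enzyme is Sfp with the accession as filed and its product quenches rhodamine fluorescence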
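Step 1, compound plus 15 nM Sfp-PPTase, 15 min, room temperature. Step 2, add rhodamine-CoA (5 uM) and BHQ-2-YbbR (12.5 uM). Step 3, read 525/598 nm fluorescence at 0 and 30 min.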
JMJD2A Tudor – blocks the human JMJD2A Tudor domain; AlphaScreen JMJD2A-Tudor / H3K4me3 peptide binding; Potency, µM (doses to about 114 µM), hits mostly inhibitors; 390,000 compounds, 4.4% hits; note: nearly all actives have a fitted effect of over 50% in size
HP1b chromo inh – inhibitors of HP1-beta chromodomain binding to methylated histone tails; AlphaScreen HP1-beta / biotin-H3K9me3 peptide binding; Potency, µM (titrated, usually from 114 µM), actives largely listed as inhibitors; 390,000 compounds, 0.56% hits; AID 540317; note: nearly all actives have a fitted effect of over 70% in size
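AlphaScreen: HP1-beta (50 nM) preformed 30 min with biotin-H3(1-18)K9me3 peptide (50 nM) in PBS pH 7.4, 0.01% Tween-20. Compound added for 30 min at RT, then streptavidin donor/nickel chelate acceptor beads (10 ug/mL) for 30 min.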
Numbers stand for hits; [ ] = another dose, or the depositor's remark. Sampled rows, rich in hits. Any-hit rate of the full collection: about 8.7%. Calls come from the whole dose curve; as a rule, active = well fitted curve in the direction sought with a large enough effect; inconclusive = small, poorly fitted or top-dose-only effect, or another doubt; inactive = no such curve, though single readings can be large; an effect the other way counts as inactive or inconclusive.

How did Cc1nc(SCC(=O)Nc2cccnc2Cl)nc(C)c1C do in these assays?
G9a block: 40µM; BAZ2B block: inactive; ALOX12 inh: inactive; Sfp inh: inactive; JMJD2A Tudor: inactive; HP1b chromo inh: inactive

What do the screens show for `Cc1ccc2c(c1)C(c1ccncc1)=NNC(c1ccccc1)=N2`?
G9a block: inactive; BAZ2B block: inactive; ALOX12 inh: inactive; Sfp inh: inactive; JMJD2A Tudor: inactive; HP1b chromo inh: inactive

How did COc1ccc(/C=C(\NC(=O)c2ccc(C)cc2)C(=O)NCCCn2ccnc2)cc1 do in these assays?
G9a block: inactive; BAZ2B block: 50µM; ALOX12 inh: inactive; Sfp inh: inactive; JMJD2A Tudor: inactive; HP1b chromo inh: inactive

How did COc1ccc(C(=O)N2N=C(c3cccc(OC)c3)CC2(O)C(F)(F)F)cc1 (stereo not drawn) do in these assays?
G9a block: inactive; BAZ2B block: inactive; ALOX12 inh: inactive; Sfp inh: 50µM; JMJD2A Tudor: inactive; HP1b chromo inh: inactive

What do the screens show for `Cc1ccc(-c2nc3ccccc3c(=O)n2-c2c(C)n(C)n(-c3ccccc3)c2=O)cc1`?
BAZ2B block: inactive; ALOX12 inh: inactive; Sfp inh: inactive; JMJD2A Tudor: inactive; HP1b chromo inh: inactive

What do the screens show for `Cc1cccc(NC(=O)c2sc3nc(-c4ccc(F)cc4)cn3c2C)n1`?
G9a block: inactive; BAZ2B block: inactive; ALOX12 inh: inactive; Sfp inh: 50.1µM; JMJD2A Tudor: inactive; HP1b chromo inh: inactive

What do the screens show for `CC1CCc2c(sc(Nc3nc4c(F)cccc4s3)c2C(N)=O)C1` (stereo not drawn)?
G9a block: 10µM; BAZ2B block: inactive; ALOX12 inh: 44.7µM; Sfp inh: 25.1µM; JMJD2A Tudor: inconclusive; HP1b chromo inh: inactive

Results for O=C(Nc1ccccc1)C1CCCCC1 ?
G9a block: inactive; BAZ2B block: inactive; ALOX12 inh: inactive; Sfp inh: inactive; JMJD2A Tudor: inactive; HP1b chromo inh: inactive

What do the screens show for `O=C(Cn1c(NCCCO)nc2ccccc21)c1ccc(Cl)cc1Cl`?
G9a block: 79µM; BAZ2B block: inactive; ALOX12 inh: inactive; Sfp inh: inactive; JMJD2A Tudor: inactive; HP1b chromo inh: inactive

How did Cc1ccc(C(=O)NC(=S)N2CCN(C)CC2)cc1Br do in these assays?
G9a block: 44.7µM; BAZ2B block: inactive; ALOX12 inh: inconclusive; Sfp inh: inactive; JMJD2A Tudor: inactive; HP1b chromo inh: inactive

How did CCc1nnc(NS(=O)(=O)c2ccc(NC(=S)NC(=O)c3ccc(OC)c(OC)c3)cc2)s1 do in these assays?
G9a block: inconclusive; BAZ2B block: inactive; ALOX12 inh: 8.9µM; Sfp inh: inactive; JMJD2A Tudor: inactive; HP1b chromo inh: inactive

How did S=C(Nc1ccccc1)N1CCn2cccc2C1c1cccnc1 (stereo not drawn) do in these assays?
G9a block: inconclusive; BAZ2B block: inactive; ALOX12 inh: inactive; Sfp inh: inactive; JMJD2A Tudor: inconclusive; HP1b chromo inh: inactive

Results for Cc1ccc(NC(=O)C(OC(=O)c2cc(C)oc2C)c2ccccc2)cc1 (stereo not drawn) ?
G9a block: 79.4µM; BAZ2B block: inactive; ALOX12 inh: inactive; Sfp inh: inactive; JMJD2A Tudor: inactive; HP1b chromo inh: inactive

What do the screens show for `OCC1(Cc2ccccc2)CCN(CCCC2CCCC2)CC1`?
G9a block: inactive; BAZ2B block: inactive; ALOX12 inh: inconclusive; Sfp inh: inactive; JMJD2A Tudor: inactive; HP1b chromo inh: inactive

Results for COC(=O)[C@@H]1[C@@H](C#N)C2(c3ccccc3-c3ccccc32)N(c2ccc(Cl)cc2)N1C#N ?
G9a block: inconclusive; BAZ2B block: inconclusive; ALOX12 inh: inconclusive; Sfp inh: inconclusive; JMJD2A Tudor: 17.8µM; HP1b chromo inh: inconclusive

What do the screens show for `C[C@@H]1NC(=O)[C@H](CC(N)=O)NC(=O)c2cc([N+](=O)[O-])cc(I)c2OCC[C@@H](C(=O)NC(CC(=O)O)C(N)=O)NC1=O` (stereo partly drawn)?
G9a block: 28.2µM; BAZ2B block: inactive; ALOX12 inh: inactive; Sfp inh: inactive; JMJD2A Tudor: inactive; HP1b chromo inh: inactive

How did O=C(O)c1ccc(C=NN=Cc2ccco2)cc1 do in these assays?
ALOX12 inh: inconclusive; JMJD2A Tudor: inactive; HP1b chromo inh: inactive

What do the screens show for `Cc1ccccc1-n1c(C)n[nH]c1=S`?
G9a block: 22.4µM; BAZ2B block: inactive; ALOX12 inh: inconclusive; Sfp inh: 79.4µM; JMJD2A Tudor: 20µM; HP1b chromo inh: inactive

What do the screens show for `CCCCc1ccc(-c2ccc(C3CCC(CC)CC3)cc2)nc1` (stereo not drawn)?
ALOX12 inh: inactive

How did Cc1noc(C)c1C(=O)Nc1sc2c(c1C(N)=O)CCC2 do in these assays?
G9a block: inactive; BAZ2B block: inactive; ALOX12 inh: inconclusive; Sfp inh: inactive; JMJD2A Tudor: inactive; HP1b chromo inh: inactive

What do the screens show for `CC(C)NC(=O)C[C@@H]1C[C@H]2O[C@H](CNC3CCC3)[C@@H](O)[C@H]2O1`?
ALOX12 inh: inactive

What do the screens show for `CSc1ccc(CNc2ncncc2-c2nc(-c3ccccc3)no2)cc1`?
ALOX12 inh: inactive

How did CCN(C(=O)c1sc2nc3n(c(=O)c2c1C)CCCCC3)c1ccccc1 do in these assays?
ALOX12 inh: inactive

How did O=C(O)c1ccccc1SCc1ccc(Br)cc1 do in these assays?
ALOX12 inh: inactive

Results for COc1ccc(C)c2sc(N(CCCN(C)C)C(=O)c3ccc(S(=O)(=O)N4CCc5ccccc5C4)cc3)nc12 ?
ALOX12 inh: inconclusive; JMJD2A Tudor: inactive; HP1b chromo inh: inconclusive

Results for CCOc1cccc(NC(=O)CSc2sc3c(O)cc(=O)[nH]c3c2C#N)c1 ?
G9a block: inconclusive; BAZ2B block: inactive; ALOX12 inh: inactive; Sfp inh: 35µM; JMJD2A Tudor: inactive; HP1b chromo inh: inactive

What do the screens show for `Cc1ccc(C2c3cc(OCc4nc(C(=O)NCC(C)C)co4)ccc3CCN2C(=O)C2CC2)cc1` (stereo not drawn)?
ALOX12 inh: inactive

Results for S=c1[nH]nc(COc2ccccc2)n1/N=C/c1ccc(Cl)cc1Cl ?
G9a block: inconclusive; BAZ2B block: inactive; ALOX12 inh: inactive; Sfp inh: inactive; JMJD2A Tudor: inactive; HP1b chromo inh: inactive

What do the screens show for `N#CC1=C(N)C(C#N)(C#N)C2(CCC3(CC2)OCCO3)C2CC3(CC=C12)OCCO3` (stereo not drawn)?
G9a block: inactive; BAZ2B block: 100µM; ALOX12 inh: inactive; Sfp inh: inactive; JMJD2A Tudor: inactive; HP1b chromo inh: inactive

Results for Cc1ccc2cc(N)ccc2n1 ?
BAZ2B block: inactive; ALOX12 inh: inactive; Sfp inh: inactive; JMJD2A Tudor: inactive; HP1b chromo inh: inactive

Results for Cc1noc(-c2ccccc2OCC(=O)Nc2cccc([N+](=O)[O-])c2)n1 ?
G9a block: inconclusive; BAZ2B block: inconclusive; ALOX12 inh: inactive; JMJD2A Tudor: 50µM; HP1b chromo inh: inactive

Results for CCC(c1cccs1)N1C(=O)[C@H]2CN(S(=O)(=O)c3ccccc3C)C[C@H]2C1=O (stereo partly drawn) ?
ALOX12 inh: inactive

How did CC1CN(c2c3c(nc4ncnn24)CCCC3)CC(C)O1 (stereo not drawn) do in these assays?
G9a block: 3.2µM; BAZ2B block: inactive; ALOX12 inh: inactive; Sfp inh: inactive; JMJD2A Tudor: inactive; HP1b chromo inh: inactive

How did Cc1ccc(-c2cccc(NC(=O)C3C(C(=O)O)[C@@H]4C=C[C@H]3C4)c2)o1 (stereo partly drawn) do in these assays?
G9a block: 16µM; BAZ2B block: inconclusive; ALOX12 inh: inconclusive; Sfp inh: 7.9µM; JMJD2A Tudor: inactive; HP1b chromo inh: inactive
